# Results published in PubChem BioAssay AID2158 (National Center for Advancing Translational Sciences (NCATS), 2009).
# “And” between values parts separate entries of the source, which are not always exact repeats. Equal values may be shown once. Records with an inconclusive call do not appear. A number with no mark means an inactive call. The source made the active and inactive calls. Calls come from the whole dose curve; as a rule, active = well fitted inhibition curve with a large enough effect; inconclusive = small, poorly fitted or top-dose-only effect; inactive = no such curve, though single readings can be large or run the other way.
# Target: Cruzipain (Trypanosoma cruzi) (UniProt P25779)
# Assay: Confirmation qHTS Assay for Inhibitors of Cruzain; note: nearly all actives have a fitted effect of over 40% in size;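 for activity change, negative = inhibition: plate controls were uninhibited enzyme control for no effect and buffer wells lacking enzyme for full effect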
# Settings: purified cruzain, Z-FR-AMC fluorescence, 0.01% Triton
# Summary of the method: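 Purified cruzain, 1.5 nM, pre-incubated 15 min at room temperature with compound in 100 mM sodium acetate pH 5.5, 5 mM DTT, 0.01% Triton X-100. Then 2 uM Z-FR-AMC added; AMC fluorescence (ex 360/em 450 nm) increase over 60 s gave reaction progress.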
# Potency is the fitted concentration of half-maximal effect.
# Cruzipain (Trypanosoma cruzi), sequence (P25779 123-467 limits assumed): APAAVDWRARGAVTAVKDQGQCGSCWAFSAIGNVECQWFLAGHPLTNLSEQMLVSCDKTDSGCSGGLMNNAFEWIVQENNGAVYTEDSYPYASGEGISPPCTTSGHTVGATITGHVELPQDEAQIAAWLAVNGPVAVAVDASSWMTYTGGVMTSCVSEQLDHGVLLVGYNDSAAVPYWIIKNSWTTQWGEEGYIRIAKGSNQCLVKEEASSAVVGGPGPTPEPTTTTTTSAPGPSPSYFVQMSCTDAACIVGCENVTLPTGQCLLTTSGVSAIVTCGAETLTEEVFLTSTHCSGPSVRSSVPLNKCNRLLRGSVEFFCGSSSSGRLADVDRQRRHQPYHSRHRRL
Compound,"activity change, negative = inhibition",Potency
O=C(NCc1nnc(-c2cc3ccccc3[nH]2)o1)c1ccccc1,-2.11%,
N#CN1CCC(N[S+](=O)([O-])c2cccc(F)c2)CC1,-1.96%,
CCC(c1nnnn1Cc1ccccc1)N(Cc1ccccc1)Cc1cc2cc(C)ccc2[nH]c1=O (stereo unspecified),-9.93%,
Cc1ccc(C(=O)NC2CCN(C#N)CC2)cc1,-5.84%,
O=C(Cc1nnc(CNC(=O)c2ccccc2)o1)Nc1cc(C(F)(F)F)ccc1Cl,-8.68%,
O=C(NCCCc1nc2ccccc2n1CCCCOc1ccccc1)C1CCCCC1,-23.8%,
COc1ccc(-c2nc3c(=O)n(C)c(=O)nc-3n(C)n2)cc1,,1.26 µM (active)
Cc1ccc(C(=O)NCC(=O)OC(C(=O)Nc2cc(C(F)(F)F)ccc2Cl)c2ccccc2)cc1 (stereo unspecified),,7.94 µM (active)
O=C(NC1CC1)c1ccc2nc(-c3ccco3)c(-c3ccco3)nc2c1,,14.1 µM (active)
CCOc1nc(C#N)nc(N2CCOCC2)n1,,5.01 µM (active)
N#CN1CCC(NS(=O)(=O)c2ccc(C(F)(F)F)cc2)CC1,-6.95%,
O=C(NCCc1nc2ccccc2n1CCCOc1cccc2ccccc12)C1CCCCC1,,2.24 µM (active)
Cc1cc(OCCn2c(CCNC(=O)C3CCCCC3)nc3ccccc32)ccc1Cl,,1 µM (active)
Cc1ccc(OCCNC(=O)CNC(=O)Cc2cccc3ccccc23)cc1,-1.3%,
N#Cc1nc(Nc2ccc(F)cc2)nc(NC2CCCC2)n1,,0.126 µM (active)
CC(C)(C)c1ccccc1Nc1nc(C#N)nc(NC2CCCC2)n1,,2 µM (active)
O=C(CNC(=O)c1ccncc1)OC(C(=O)Nc1cc(C(F)(F)F)ccc1Cl)c1ccccc1 (stereo unspecified),,25.1 µM (active)
CCN(CC)c1nc(C#N)nc(N(CC)CC)n1,,17.8 µM (active) and 14.1 µM (active)
CN(c1ccccc1)c1nc(C#N)nc(N2CCOCC2)n1,,1.26 µM (active)
O=C(COC(=O)CNC(=O)c1ccccc1)Nc1cc(C(F)(F)F)ccc1Cl,,11.2 µM (active)
N#Cc1nc(Nc2cc(F)cc(F)c2)c2ncn(C3CCCC3)c2n1,,0.0224 µM (active)
O=C(NCCO)c1ccc2nc(-c3ccco3)c(-c3ccco3)nc2c1,,14.1 µM (active)
Cc1cccc(C)c1OCCn1c(CCNC(=O)C2CCCCC2)nc2ccccc21,,1.12 µM (active)

Compound,"activity change, negative = inhibition",Potency
CC(=O)OC1(C(F)(F)F)Oc2ccccc2NC1=O (stereo unspecified),,2.82 µM (active)
O=C(NCCc1nc2ccccc2n1CCOc1ccccc1)C1CCCCC1,,0.794 µM (active)
O=C(Nc1cc(C(F)(F)F)ccc1Cl)C(O)Cc1ccccc1 (stereo unspecified),-18.4%,
CCOc1ccc(-c2nn3c(-c4cc(-c5ccccc5)n[nH]4)nnc3s2)cc1,-7.68% and -5.69%,
O=C(CNC(=O)C1CCCCC1)OCC(=O)c1ccccc1,,6.31 µM (active)
Cc1ccc(C)c(OCCn2c(CCNC(=O)C3CCCCC3)nc3ccccc32)c1,,0.0708 µM (active)
O=C(COC(=O)CNC(=O)C1CCCCC1)NC1CC1,,15.8 µM (active)
O=C(COC(=O)CNC(=O)C1CCCCC1)NC1CCCC1,,12.6 µM (active)
CCc1ccc(OCCn2c(CCNC(=O)C3CCCCC3)nc3ccccc32)cc1,,2.24 µM (active)
NC(=S)N/N=C/c1ccc(-c2ccc(Cl)c(Cl)c2)o1,,2 µM (active)
COc1ccccc1N1CCN(C(=O)CN(c2ccccc2OC)S(=O)(=O)c2ccccc2)CC1,-10.1%,
CCC(C)c1ccccc1OCCn1c(CCNC(=O)C2CCCCC2)nc2ccccc21 (stereo unspecified),,10 µM (active)
O=C(NC(=S)Nc1nc(-c2cccc3ccccc23)cs1)c1cc2ccccc2o1,-1.65%,
O=C(c1ccco1)N1CCN(c2ncnc3c2[nH]c2ccc(Cl)cc23)CC1,-37.6%,
Cc1ccc(CN(Cc2cc3cc(C)ccc3[nH]c2=O)Cc2nnnn2Cc2ccccc2)cc1,-18.6%,
O=C(NCCCc1nc2ccccc2n1CCCOc1ccccc1)C1CCCCC1,-12.3%,
COc1ccc2[nH]c(=O)c(CN(Cc3nnnn3Cc3ccco3)C3CCCCC3)cc2c1,,14.1 µM (active)
N#Cc1nc(NCCCO)nc(Nc2ccccc2)n1,,2.24 µM (active)
Cc1cc(C)cc(OCCn2c(CCNC(=O)C3CCCCC3)nc3ccccc32)c1,,631 nM (active) and 2.24 µM (active)
Cc1ccc2[nH]c(=O)c(CN(Cc3ccccc3)Cc3nnnn3Cc3ccco3)cc2c1,-19.4%,
CNC(=O)c1ccc2nc(-c3ccco3)c(-c3ccco3)nc2c1,,7.08 µM (active)
O=C(CNC(=O)C1CCCCCC1)OC(C(=O)Nc1cc(C(F)(F)F)ccc1Cl)c1ccccc1 (stereo unspecified),,7.08 µM (active)
CCOc1ccc(NC(=O)c2ccc(CNc3c(NC4CCCCC4)c(=O)c3=O)cc2)cc1,1.77%,

Compound,"activity change, negative = inhibition",Potency
CCC(C)[C@@H](N)C(=O)N/N=C/c1ccc2ncccc2c1 (stereo partly specified),,22.4 µM (active)
COc1ccc(NC(=O)C(OC(=O)CNC(=O)c2ccccc2)c2ccccc2)cc1Cl (stereo unspecified),,12.6 µM (active)
O=C(NCCc1nc2ccccc2n1CCOc1cccc2ccccc12)C1CCCCC1,-11.4%,
C/C(CC(=O)Nc1ccc(Cl)c(Cl)c1)=N\NC(N)=S,,1.12 µM (active)
CC(C)CNc1nc(C#N)nc(Nc2ccccc2)n1,,0.891 µM (active)
N#Cc1nc(Nc2ccccc2)nc(NC2CCCC2)n1,,0.708 µM (active)
CCNc1nc(C#N)nc(N2CCCCC2)n1,,5.01 µM (active)
CC(C)C[C@H](N)c1nnc(S(=O)(=O)Cc2ccc(F)cc2)o1,-25.7%,
O=C(NCCc1nc2ccccc2n1Cc1ccccc1F)c1ccc(F)cc1,,1.58 µM (active)
N#Cc1c(-c2ccccc2)cc(-c2ccco2)c(C#N)c1N,-11%,
Cc1cc(OCC(=O)Nc2ccc(N3CCCC3)cc2)cc(C)c1Cl,-30.4%,
N#Cc1nc(Nc2cccc(F)c2)nc(NC2CCCC2)n1,,0.0794 µM (active)
COc1ccc(N=Cc2nc(-c3ccccc3)oc2OC(=O)c2ccccc2)cc1,-22%,
O=c1cc(-c2cccc(Br)c2)nc(-c2ccccc2F)o1,,11.2 µM (active)
CCOc1ccc(C(=O)COC(=O)CNC(=O)C2CCCCC2)cc1,,3.16 µM (active)
c1ccc(CN(Cc2ccccc2)Cc2nnc(-c3cc4ccccc4[nH]3)s2)cc1,-2.53%,
Cc1ccc(OCCn2c(CCNC(=O)C3CCCCC3)nc3ccccc32)cc1,,0.1 µM (active)
O=C(NCCc1nc2ccccc2n1CCCOc1ccccc1)C1CCCCC1,,2.24 µM (active)
O=C(NCc1ccc2c(c1)OCO2)c1ccc2c(c1)N(Cc1c(F)cccc1Cl)C(=O)c1ccccc1S2,3.42%,
O=C(CNC(=O)c1ccccc1)OCC(=O)c1cccc2ccccc12,-21.8%,
COc1cc(Cl)c(C)cc1NC(=O)C(OC(=O)CNC(=O)c1ccccc1)c1ccccc1 (stereo unspecified),,31.6 µM (active)
O=C(NCCc1nc2ccccc2n1CCCOc1ccc(Cl)cc1)C1CCCCC1,,0.891 µM (active)
CCn1cnc2c(Nc3ccc(CCC(=O)N=C(N)N)cc3)nc(C#N)nc21,,35.5 µM (active)

Compound,"activity change, negative = inhibition",Potency
O=C(CNC(=O)C1CCCCC1)OC(C(=O)Nc1cc(C(F)(F)F)ccc1Cl)c1ccccc1 (stereo unspecified),,5.01 µM (active)
CN1CCN(c2ncc3ncc(=O)n(-c4ccccc4)c3n2)CC1,-20%,
N#Cc1c(N2CCOCC2)nc(-c2ccco2)c2c1CCCC2,,3.98 µM (active)
C=CC(=O)c1ccc2ccccc2c1,,25.1 µM (active)
O=C(CCN1C(=O)/C(=C/C=C/c2ccccc2)SC1=S)Nc1nccs1,1.52%,
Cc1ccc(C(=O)NCC(=O)OCC(=O)c2ccc3ccccc3c2)cc1,,12.6 µM (active)
Cc1ccccc1OCCn1c(CCNC(=O)C2CCCCC2)nc2ccccc21,,631 nM (active) and 1 µM (active)
CCc1ccc2[nH]c(=O)c(CN(Cc3ccco3)Cc3nnnn3Cc3ccco3)cc2c1,-11.7%,
N#Cc1nc(N2CCCCC2)nc(N2CCCCC2)n1,,8.91 µM (active)
N#CN1CCC(NC(=O)c2cccc(C(F)(F)F)c2)CC1,-5.22%,
Cc1ccccc1OCC(=O)NCC(=O)OCC(=O)c1ccc(-c2ccccc2)cc1,-15.9%,
Cc1ccccc1OCC(=O)NCC(=O)OCC(=O)c1ccc([N+](=O)[O-])cc1,,35.5 µM (active)
CCCCC(O)C(=O)Nc1cc(C(F)(F)F)ccc1Cl (stereo unspecified),-16.9%,
Cc1ccc(Cn2c(CCNC(=O)c3cccc(C)c3)nc3ccccc32)cc1,,2.82 µM (active)
CC(C)(C)OC(=O)CC(=O)NNC(=O)c1nc2ccccc2[nH]1,3.76%,
Cc1cccc2cc(CN(Cc3ccccc3)Cc3nnnn3Cc3ccccc3)c(=O)[nH]c12,-11.7%,
CC1(C)Cc2c(C#N)c(N3CCN(C(=O)c4ccccc4)CC3)nc(-c3ccco3)c2CS1,,15.8 µM (active)
O=C(CNC(=O)c1ccc(Cl)cc1Cl)OC(C(=O)Nc1cc(C(F)(F)F)ccc1Cl)c1ccccc1 (stereo unspecified),,7.08 µM (active)
CCn1cnc2c(Nc3ccc(Cc4cccnc4)cc3)nc(C#N)nc21,,14.1 µM (active)
CN(C)c1ccc(C(=O)NCC(=O)OC(C(=O)Nc2cc(C(F)(F)F)ccc2Cl)c2ccccc2)cc1 (stereo unspecified),,14.1 µM (active)
O=[N+]([O-])c1ccccc1S(=O)(=O)NCC1CCC(CNCC2CCc3ccccc3C2)CC1 (stereo unspecified),-5.24%,
Cc1ccccc1OCCCCn1c(CCNC(=O)C2CCCCC2)nc2ccccc21,,0.562 µM (active)
